The values below come from PubChem BioAssay (NCATS).

Values joined by “and” are separate entries in the source; they are usually repeats but may differ in a detail not shown here. Equal entries are not always repeated. Records with an inconclusive call do not appear. Active and inactive are the calls of the source. Unless noted, the call rests on the fitted dose curve; in most records, active means well fitted curve in the direction sought with a large enough effect; inconclusive means small, poorly fitted or top-dose-only effect, or another doubt; inactive means no such curve, though single readings can be large; an effect the other way counts as inactive or inconclusive.

Assay [1] can be described thus: Primary qHTS for inhibitors of nuclear receptor binding SET domain protein 2 (NSD2) in an RCH-ACV wild type WT cells (2C) (AID 1645877). Further: nearly all actives have a fitted effect of over 70% in size. Further: potency means the concentration at half of the fitted maximal effect.
The target in assay [2] is Catechol O-methyltransferase (Homo sapiens) (UniProt P21964). Put plainly: Confirmatory Screen for Target Class Profiling of Small Molecule Inhibitors of Methyltransferases (AID 1745852; calls by dose curve; further: potency means the concentration at half of the fitted maximal effect; on activity change, negative = inhibition: on the % scale 0 is the no-effect control and ±100 the full control effect). The settings on record: MTase-Glo luminescence, SAH detection, recombinant enzyme; measured here: COMT max response; stronger effect = lower value.
Chain of Catechol O-methyltransferase (Homo sapiens) (P21964 whole entry, looked up): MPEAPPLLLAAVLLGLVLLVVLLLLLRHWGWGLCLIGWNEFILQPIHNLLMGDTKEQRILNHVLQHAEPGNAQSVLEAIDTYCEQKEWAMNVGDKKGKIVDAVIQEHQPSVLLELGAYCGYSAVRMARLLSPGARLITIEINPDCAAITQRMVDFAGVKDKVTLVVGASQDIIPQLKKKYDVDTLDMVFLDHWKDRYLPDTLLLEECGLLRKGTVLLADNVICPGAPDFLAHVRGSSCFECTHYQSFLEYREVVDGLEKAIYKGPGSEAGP
In assay [3] the target is Guanidinoacetate N-methyltransferase (Homo sapiens) (UniProt Q14353). Described as above. To be noted: activity change, negative = inhibition: at 57.3 µM (top of the series) unless noted.
Assay [4] concerns the target Nicotinamide N-methyltransferase (Homo sapiens) (UniProt P40261). The description is as above. The settings on record: MTase-Glo luminescence, SAH detection, recombinant enzyme; measured here: NNMT max response; stronger effect = lower value.
Assay [5] has as its target Phenylethanolamine N-methyltransferase (Homo sapiens) (UniProt P11086). The description is as above. The settings on record: MTase-Glo luminescence, SAH detection, recombinant enzyme; measured here: PNMT max response; stronger effect = lower value.
Assay [6] has as its target Glutathione peroxidase 1 (Homo sapiens) (UniProt P07203). The assay is described as follows: Primary qHTS Assay for Inhibitors of Recombinant Selenoprotein Glutathione Peroxidase 1 (GPX1) (AID 1845191). Further: nearly all actives have a fitted effect of over 65% in size. A digest of the protocol: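 NADPH consumption tracked by fluorescence at 340/450 nm between t=0 and t=15 min, room temperature. Final mix: 10 nM GPX1, 100 nM glutathione reductase, 1 mM GSH, 0.5 mM NADPH, 0.5 mM cumene hydroperoxide, 0.01% BSA; 30 min compound–enzyme preincubation.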
(In general: Quantitative high-throughput screening tests each substance at several concentrations.)

The target of assay [7] is Phospholipid hydroperoxide glutathione peroxidase GPX4 (Homo sapiens) (UniProt P36969). Put plainly: Primary qHTS Assay for Inhibitors of Recombinant Selenoprotein Glutathione Peroxidase 4 (GPX4) (AID 1845192). Further: nearly all actives have a fitted effect of over 65% in size. On activity change, negative = inhibition: on the % scale 0 is the no-effect control and ±100 the full control effect. The method in brief:
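NADPH consumption followed by fluorescence at 340/450 nm, t=0 and after 15 min at room temperature. Reaction started with cumene hydroperoxide (0.5 mM final) after 30 min compound–GPX4 preincubation; final 200 nM GPX4, 100 nM GR, 1 mM GSH, 0.5 mM NADPH.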

The target in assay [8] is Luciferin 4-monooxygenase (Photinus pyralis) (UniProt P08659). Put plainly: Primary firefly luciferase (FLuc) qHTS assay for identification of artifact compounds. (AID 1845220). Further: nearly all actives have a fitted effect of over 60% in size.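 On activity change, negative = inhibition: plate controls were DMSO vehicle for no effect and no enzyme for full effect.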 A digest of the protocol: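 FLuc 10 nM; luciferin 10 uM; ATP 10 uM; Tris-acetate pH 7.6, Mg-acetate 10 mM; 15 min RT preincubation; 5 min reaction; luminescence.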
The nature of assay [9]: Primary fluorescence-based thiol-reactive (MSTI) qHTS assay for identification of artifact compounds. (AID 1845221). Further: nearly all actives have a fitted effect of over 65% in size. Further: potency means the concentration at half of the fitted maximal effect. A digest of the protocol:
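Compounds were incubated 1 h at room temperature in the dark with the MSTI probe (4 uM) in PBS pH 7.4, 2% DMSO. Signals were normalized between Acetyl-MSTI and MSTI.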

Assay [10] relates to Nanoluciferase (engineered Oplophorus gracilirostris luciferase). The assay is described as follows: Primary Nanoluciferase (NLuc) qHTS assay for identification of artifact compounds. (AID 1845222). Further: potency means the concentration at half of the fitted maximal effect. A digest of the protocol: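 NLuc from S16 cell medium (1:55) plus test compounds, 15 min, room temperature. Luminescence after Nano-Glo (1:100) addition, 5 min.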
The nature of assay [11]: Primary redox qHTS assay for identification of artifact compounds. (AID 1845223).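 Further: 0% = DMSO and 100% = reference compound.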 The method in brief:
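Redox-cycling detection via DTT (250 uM final) oxidation coupled to Amplex Red (25 uM)/HRP (250 mU/mL) in HBSS. 15 min preincubation plus 30 min after DTT, room temperature. Ex/Em 525/598 nm; 4-parameter Hill fit against DMSO and 10 uM DA3003.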

Chain of Phospholipid hydroperoxide glutathione peroxidase GPX4 (Homo sapiens) (P36969 whole entry, looked up): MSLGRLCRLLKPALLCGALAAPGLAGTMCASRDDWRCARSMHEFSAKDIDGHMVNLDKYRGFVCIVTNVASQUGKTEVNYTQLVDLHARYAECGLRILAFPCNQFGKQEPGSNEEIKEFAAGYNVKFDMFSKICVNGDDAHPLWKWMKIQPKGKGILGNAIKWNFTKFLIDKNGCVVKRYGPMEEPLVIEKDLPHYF
Chain of Phenylethanolamine N-methyltransferase (Homo sapiens) (P11086 whole entry, looked up): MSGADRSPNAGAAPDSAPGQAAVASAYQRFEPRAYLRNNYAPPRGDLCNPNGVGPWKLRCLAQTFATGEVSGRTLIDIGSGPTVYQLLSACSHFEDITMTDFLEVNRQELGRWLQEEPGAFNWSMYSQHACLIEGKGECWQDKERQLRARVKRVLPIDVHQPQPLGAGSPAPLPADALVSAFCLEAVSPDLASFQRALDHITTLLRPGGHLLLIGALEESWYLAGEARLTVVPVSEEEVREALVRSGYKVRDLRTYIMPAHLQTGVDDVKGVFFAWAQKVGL
Chain of Glutathione peroxidase 1 (Homo sapiens) (P07203 whole entry, looked up): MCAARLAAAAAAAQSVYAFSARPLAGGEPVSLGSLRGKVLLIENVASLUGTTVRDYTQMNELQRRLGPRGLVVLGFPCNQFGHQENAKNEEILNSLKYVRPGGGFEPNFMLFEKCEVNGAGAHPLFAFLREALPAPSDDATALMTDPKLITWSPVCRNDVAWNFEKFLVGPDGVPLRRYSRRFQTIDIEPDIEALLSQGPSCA
Chain of Nicotinamide N-methyltransferase (Homo sapiens) (P40261 whole entry, looked up): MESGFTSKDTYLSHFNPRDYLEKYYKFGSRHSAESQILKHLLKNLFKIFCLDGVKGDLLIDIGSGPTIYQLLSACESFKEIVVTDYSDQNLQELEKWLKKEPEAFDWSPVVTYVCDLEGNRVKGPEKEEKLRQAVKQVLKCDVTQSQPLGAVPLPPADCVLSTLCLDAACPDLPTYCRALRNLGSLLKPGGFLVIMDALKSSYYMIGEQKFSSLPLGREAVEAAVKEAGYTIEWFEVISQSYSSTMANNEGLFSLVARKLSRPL

`C[C@]12C[C@@H](O)[C@@H]3C[C@@]1(O[C@@H]1O[C@H](CO)[C@@H](O)[C@H](O)[C@H]1O)[C@]3(COC(=O)c1ccccc1)C(=O)O2`: the Potency result in assay [1], in assay [6], in assay [7], in [8], in [10] and in assay [11] was “inactive” each time. Moreover, the activity in assay [2] is -66.1%; in [4], 0%; in assay [5], 6.78%. Also, the activity change, negative = inhibition in [3] worked out at 0.459% [at 29.8 µM]. Besides, the Potency in assay [9] was 13 µM (active).

Consider `COC(=O)C1=C2Nc3ccccc3C23CCN2CCCC(C(C)O)(C1)C23` (stereo not drawn), for which the Potency entry in assay [1], in [6], in [7], in assay [8] and in [10] was “inactive” throughout. Besides, the activity in [2] is -1.85%; in [4] it was 2.66%; in assay [5], -1.29%. The activity change, negative = inhibition in assay [3] was 0%.

Turning to `Cc1cc(N(C)C)ccc1-c1nc2ccc(-c3nc4ccc(N5CCN(C)CC5)cc4[nH]3)cc2[nH]1`, the Potency in assay [1] is 258 nM (active); in assay [9] it was 2.38 µM (active). Further, the activity in assay [2] was -4.96%; in assay [4], -5.28%; in [5] it was -3.42%. The activity change, negative = inhibition in assay [3] was found to be 0%. Also, the Potency result in [6] and in [10] was “inactive” each time.

On to `C=C[C@H]1[C@H](O[C@@H]2O[C@H](CO)[C@@H](O)[C@H](O)[C@H]2O)OC=C(C(=O)OC)[C@H]1C/C=C(/C=O)[C@@H]1C(C(=O)OC)=CO[C@@H](O[C@@H]2O[C@H](CO)[C@@H](O)[C@H](O)[C@H]2O)[C@@H]1C=C`, for which the Potency result in assay [1], in assay [6], in assay [7], in [8], in [10] and in assay [11] was “inactive” throughout. The activity was -65.2% in [2], 0% in [4] and 4.52% in assay [5]. Moreover, the activity change, negative = inhibition in [3] stood at 0% [at 19.1 µM].

As to `CC1=CC(=O)CC(C)(C)C1CCC(C)O[C@@H]1O[C@H](CO[C@@H]2OC[C@@H](O)[C@H](O)[C@H]2O)[C@@H](O)[C@H](O)[C@H]1O` (stereo partly drawn), the Potency entry in assay [1], in assay [6], in assay [7], in [8], in [10] and in assay [11] was “inactive” throughout. In addition, the activity in assay [2] is -54.5%; in assay [4], 0.168%; in assay [5], 0.0687%. The activity change, negative = inhibition in [3] came out at 0% [at 29.8 µM].

On to `COc1cc2c(NC3CCN(CC4CCCCC4)CC3)nc(N3CCCN(C(C)C)CC3)nc2cc1OCCCN1CCCCC1`, for which the Potency in [1] is 2.3 µM (active) and 3.32 µM (active). Also, the activity in assay [2] was -7.99%; in [4] it was -18.7%; in [5] it was -1.55%. The activity change, negative = inhibition in assay [3] is -0.195%. Also, the Potency result in assay [6], in [8], in [9], in [10] and in assay [11] was “inactive” in each case.

In the case of `COc1ccc(-c2cnc3ccc(NCc4ccc(S(N)(=O)=O)cc4)nn23)cc1OC`, the Potency in [1] is 7280 nM (active); in assay [3], 38.3 µM (active). The activity in assay [2] was -34.5%; in assay [4], -24.2%; in assay [5], -27.8%. Besides, the Potency entry in [6], in assay [7], in [8], in assay [10] and in assay [11] was “inactive” in each case.

Take `CCc1c(-c2ccccc2)c(-c2ccccc2)nn1-c1ccccc1-c1cccc(OCC(=O)O)c1`: the Potency result in [1], in [6], in assay [8], in assay [9] and in assay [11] was “inactive” throughout. In addition, the activity in [2] is -1.93%; in [4] it was -56%; in [5], -7.07%. Also, the activity change, negative = inhibition in assay [3] was 0%. In addition, in assay [10], the Potency is 0.269 µM (active).

Take `C=C(C)C1Cc2cc(C(=O)OC3OC(CO)C(O)C(O)C3O)ccc2O1` (stereo not drawn): the Potency entry in assay [1], in assay [6], in assay [8], in assay [10] and in assay [11] was “inactive” throughout. The activity was -58% in [2], -2.77% in [4] and -3.74% in [5]. The activity change, negative = inhibition in [3] is -3.06%. Further, the Potency in assay [9] is 9.27 µM (active).
